Test in all cases: DAPPL (digital affinity profiling via proximity ligation, sequencing); 10 mM Tris-HCl pH 7.5, 50 mM NaCl, 1 mM DTT, 4% glycerol, room temperature, 30 min; GST-TFs on glutathione beads, 16-mer random dsDNA library, 0.1% formaldehyde crosslink after washing; high values mean tight binding
Settings in all cases: protein: recombinant; tags: N-terminal GST; dsDNA, one strand shown

Test [1] deals with T1, ETV3L (Homo sapiens, UniProt Q6ZN32 1-361).
T1 sequence: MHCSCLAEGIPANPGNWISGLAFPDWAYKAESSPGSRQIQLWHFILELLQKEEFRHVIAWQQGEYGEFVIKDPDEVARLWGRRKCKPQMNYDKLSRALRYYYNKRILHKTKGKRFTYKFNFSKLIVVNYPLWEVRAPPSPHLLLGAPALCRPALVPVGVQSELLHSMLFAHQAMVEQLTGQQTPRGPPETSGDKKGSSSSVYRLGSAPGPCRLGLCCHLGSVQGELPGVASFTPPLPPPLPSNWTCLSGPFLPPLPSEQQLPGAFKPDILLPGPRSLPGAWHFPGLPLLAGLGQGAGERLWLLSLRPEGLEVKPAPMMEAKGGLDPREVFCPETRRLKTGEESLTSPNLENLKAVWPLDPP
Summed up: (§1)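 Pools of DNA-barcoded human transcription factors, expressed in yeast as GST fusions on glutathione beads and combined with a tag-only sample, were incubated with 200 nmole of a 16-mer random double-stranded DNA library. Incubation took 30 min at room temperature in Tris/NaCl/DTT/glycerol buffer and was followed by washing, 0.1% formaldehyde crosslinking, proximity ligation (BsaI/T4 ligase, 1 h, 37 °C), PCR amplification and sequencing on an Illumina NextSeq500. Binding signal is the ratio of a hexamer's read frequency for a factor to its frequency for the tag-only sample.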

Test [2] has as its target T2, ETS2 (Homo sapiens, UniProt P15036 1-469).
T2 sequence: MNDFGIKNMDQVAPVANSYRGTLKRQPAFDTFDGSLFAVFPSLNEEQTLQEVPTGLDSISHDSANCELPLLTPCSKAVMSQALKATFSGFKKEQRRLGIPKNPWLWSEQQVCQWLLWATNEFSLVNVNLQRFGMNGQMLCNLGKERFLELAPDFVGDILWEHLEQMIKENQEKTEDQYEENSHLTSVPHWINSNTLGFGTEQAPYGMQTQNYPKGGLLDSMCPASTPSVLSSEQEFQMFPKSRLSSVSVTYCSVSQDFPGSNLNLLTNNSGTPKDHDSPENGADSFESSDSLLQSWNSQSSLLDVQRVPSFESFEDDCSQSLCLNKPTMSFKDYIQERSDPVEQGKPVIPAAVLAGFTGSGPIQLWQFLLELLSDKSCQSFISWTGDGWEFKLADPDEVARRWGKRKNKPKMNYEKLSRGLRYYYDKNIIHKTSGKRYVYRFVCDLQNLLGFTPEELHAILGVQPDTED
The essentials: as §1

Test [3] deals with T3, SPDEF (Homo sapiens, UniProt O95238 1-335).
T3 sequence: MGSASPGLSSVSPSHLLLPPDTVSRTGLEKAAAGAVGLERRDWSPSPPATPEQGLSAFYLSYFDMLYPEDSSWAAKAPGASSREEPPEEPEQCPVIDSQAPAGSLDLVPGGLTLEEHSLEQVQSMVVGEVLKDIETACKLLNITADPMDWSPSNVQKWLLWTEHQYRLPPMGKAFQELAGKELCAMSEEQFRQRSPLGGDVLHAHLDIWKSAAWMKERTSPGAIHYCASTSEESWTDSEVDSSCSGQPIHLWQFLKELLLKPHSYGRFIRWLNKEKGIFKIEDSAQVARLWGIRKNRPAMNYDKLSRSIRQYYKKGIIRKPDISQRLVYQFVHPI
Summed up: as §1

Test [4] addresses T4, ETV7 (Homo sapiens, UniProt Q9Y603 1-341).
T4 sequence: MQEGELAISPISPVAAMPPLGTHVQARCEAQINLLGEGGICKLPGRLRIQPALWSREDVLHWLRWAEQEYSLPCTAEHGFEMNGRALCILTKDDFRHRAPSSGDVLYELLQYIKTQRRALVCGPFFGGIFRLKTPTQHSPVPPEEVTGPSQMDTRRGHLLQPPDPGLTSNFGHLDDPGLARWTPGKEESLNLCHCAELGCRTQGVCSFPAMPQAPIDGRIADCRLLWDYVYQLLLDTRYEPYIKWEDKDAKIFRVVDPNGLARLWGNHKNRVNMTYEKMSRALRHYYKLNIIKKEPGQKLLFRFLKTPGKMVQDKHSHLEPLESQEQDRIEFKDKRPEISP
The essentials: as §1

Test [5] deals with T5, ETV3 (Homo sapiens, UniProt P41162-2 1-143).
T5 sequence: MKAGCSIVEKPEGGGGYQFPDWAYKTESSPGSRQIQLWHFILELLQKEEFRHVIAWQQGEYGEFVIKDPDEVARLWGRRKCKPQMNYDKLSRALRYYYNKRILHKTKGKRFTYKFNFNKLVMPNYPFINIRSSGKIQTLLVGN
Summed up: as §1

Test [6] deals with ETV6 (Homo sapiens, UniProt P41212 1-452). The essentials: as §1
ETV6, sequence (P41212 whole entry): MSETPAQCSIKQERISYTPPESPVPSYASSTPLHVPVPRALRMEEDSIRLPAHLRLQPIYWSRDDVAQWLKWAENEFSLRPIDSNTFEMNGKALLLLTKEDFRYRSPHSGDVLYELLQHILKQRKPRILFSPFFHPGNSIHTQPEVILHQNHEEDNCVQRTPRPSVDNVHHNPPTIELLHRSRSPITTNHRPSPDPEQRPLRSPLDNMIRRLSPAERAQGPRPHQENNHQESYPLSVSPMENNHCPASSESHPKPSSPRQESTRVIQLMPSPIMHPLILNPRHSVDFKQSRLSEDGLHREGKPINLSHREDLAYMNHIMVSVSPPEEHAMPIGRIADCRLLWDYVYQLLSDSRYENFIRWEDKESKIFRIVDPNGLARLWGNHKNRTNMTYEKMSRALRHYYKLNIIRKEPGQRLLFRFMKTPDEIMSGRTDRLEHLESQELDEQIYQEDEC
The target in test [7] is T6, ELF5 (Homo sapiens, UniProt Q9UKW6-2 1-255).
T6 sequence: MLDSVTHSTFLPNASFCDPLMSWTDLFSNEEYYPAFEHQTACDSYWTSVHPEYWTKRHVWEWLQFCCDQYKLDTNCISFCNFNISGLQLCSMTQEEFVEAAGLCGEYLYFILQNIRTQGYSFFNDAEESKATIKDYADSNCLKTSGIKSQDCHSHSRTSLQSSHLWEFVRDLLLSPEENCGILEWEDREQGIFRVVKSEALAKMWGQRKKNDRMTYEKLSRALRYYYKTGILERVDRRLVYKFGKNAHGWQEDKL
The essentials: as §1

Test [8] addresses T7, ERF (Homo sapiens, UniProt P50548 1-548).
T7 sequence: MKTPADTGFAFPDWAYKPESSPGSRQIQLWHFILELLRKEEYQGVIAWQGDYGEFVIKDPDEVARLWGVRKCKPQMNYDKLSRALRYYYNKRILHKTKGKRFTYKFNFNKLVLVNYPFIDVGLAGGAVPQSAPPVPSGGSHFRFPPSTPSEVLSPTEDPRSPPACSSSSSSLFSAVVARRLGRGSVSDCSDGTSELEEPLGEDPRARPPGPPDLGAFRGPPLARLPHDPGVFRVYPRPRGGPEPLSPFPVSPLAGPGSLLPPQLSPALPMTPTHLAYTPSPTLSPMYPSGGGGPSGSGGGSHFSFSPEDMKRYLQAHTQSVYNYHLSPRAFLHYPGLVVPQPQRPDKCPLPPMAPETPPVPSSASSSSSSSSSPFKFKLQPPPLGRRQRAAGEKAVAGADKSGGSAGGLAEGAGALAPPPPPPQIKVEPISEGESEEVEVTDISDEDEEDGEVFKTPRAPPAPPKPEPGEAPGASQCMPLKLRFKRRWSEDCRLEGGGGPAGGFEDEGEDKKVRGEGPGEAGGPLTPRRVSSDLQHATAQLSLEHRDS
Summed up:
as §1

Turning to TCAACG, the binding signal is 1.07 fold enrichment (6-mer frequency, TF over GST control) in test [1]; 1.13 fold enrichment (6-mer frequency, TF over GST control) in test [2]; 1.05 fold enrichment (6-mer frequency, TF over GST control) in test [3]; 1 fold enrichment (6-mer frequency, TF over GST control) in test [4]; 1.14 fold enrichment (6-mer frequency, TF over GST control) in test [5].

AATGGA: the binding signal in test [1] is 1.08 fold enrichment (6-mer frequency, TF over GST control); in test [2] it was 1.09 fold enrichment (6-mer frequency, TF over GST control); in test [4], 1.03 fold enrichment (6-mer frequency, TF over GST control); in test [6] it was 1.12 fold enrichment (6-mer frequency, TF over GST control).

Regarding AAAAGT, the binding signal is 1.08 fold enrichment (6-mer frequency, TF over GST control) in test [1]; 1.07 fold enrichment (6-mer frequency, TF over GST control) in test [2]; 1.12 fold enrichment (6-mer frequency, TF over GST control) in test [3]; 1.16 fold enrichment (6-mer frequency, TF over GST control) in test [4]; 1.08 fold enrichment (6-mer frequency, TF over GST control) in test [7]; 1.07 fold enrichment (6-mer frequency, TF over GST control) in test [5]. In addition, in test [6], the binding signal was 1.06 fold enrichment (6-mer frequency, TF over GST control).

TGGCCC: the binding signal is 1.07 fold enrichment (6-mer frequency, TF over GST control) in test [1]; 1.12 fold enrichment (6-mer frequency, TF over GST control) in test [2]; 1.03 fold enrichment (6-mer frequency, TF over GST control) in test [3]; 1.01 fold enrichment (6-mer frequency, TF over GST control) in test [4]; 1.02 fold enrichment (6-mer frequency, TF over GST control) in test [7]; 1.03 fold enrichment (6-mer frequency, TF over GST control) in test [5]. The binding signal in test [6] was 1.06 fold enrichment (6-mer frequency, TF over GST control).

In the case of ATCCAA, the binding signal in test [1] is 1.2 fold enrichment (6-mer frequency, TF over GST control); in test [2] it was 1.18 fold enrichment (6-mer frequency, TF over GST control); in test [3] it was 1.22 fold enrichment (6-mer frequency, TF over GST control); in test [4], 1.19 fold enrichment (6-mer frequency, TF over GST control); in test [7], 1.11 fold enrichment (6-mer frequency, TF over GST control); in test [5] it was 1.11 fold enrichment (6-mer frequency, TF over GST control). Also, the binding signal in test [6] is 1.11 fold enrichment (6-mer frequency, TF over GST control).

In the case of ATAGGT, the binding signal is 1.05 fold enrichment (6-mer frequency, TF over GST control) in test [1]; 1.05 fold enrichment (6-mer frequency, TF over GST control) in test [3]; 1.17 fold enrichment (6-mer frequency, TF over GST control) in test [4]; 1.06 fold enrichment (6-mer frequency, TF over GST control) in test [5].

Regarding CATAAA, in test [1], the binding signal is 1.06 fold enrichment (6-mer frequency, TF over GST control).

Take TGCCGA: the binding signal in test [1] was 1.14 fold enrichment (6-mer frequency, TF over GST control); in test [2] it was 1.08 fold enrichment (6-mer frequency, TF over GST control); in test [3], 1.05 fold enrichment (6-mer frequency, TF over GST control); in test [4] it was 1.15 fold enrichment (6-mer frequency, TF over GST control); in test [5], 1.22 fold enrichment (6-mer frequency, TF over GST control); in test [6], 1.28 fold enrichment (6-mer frequency, TF over GST control).

With AAAGCC, the binding signal was 1.01 fold enrichment (6-mer frequency, TF over GST control) in test [8]; 1.05 fold enrichment (6-mer frequency, TF over GST control) in test [5]; 1.01 fold enrichment (6-mer frequency, TF over GST control) in test [6].

Regarding GTTAAT, the binding signal in test [1] is 1.11 fold enrichment (6-mer frequency, TF over GST control); in test [2], 1.08 fold enrichment (6-mer frequency, TF over GST control); in test [3] it was 1.09 fold enrichment (6-mer frequency, TF over GST control); in test [4] it was 1.07 fold enrichment (6-mer frequency, TF over GST control); in test [7], 1.1 fold enrichment (6-mer frequency, TF over GST control); in test [5] it was 1.1 fold enrichment (6-mer frequency, TF over GST control). For the same sequence, the binding signal in test [6] was 1.06 fold enrichment (6-mer frequency, TF over GST control).

Regarding AGCATC, the binding signal was 1.02 fold enrichment (6-mer frequency, TF over GST control) in test [1]; 1.09 fold enrichment (6-mer frequency, TF over GST control) in test [2]; 1.27 fold enrichment (6-mer frequency, TF over GST control) in test [3]; 1.08 fold enrichment (6-mer frequency, TF over GST control) in test [7]; 1.07 fold enrichment (6-mer frequency, TF over GST control) in test [5]; 1.03 fold enrichment (6-mer frequency, TF over GST control) in test [6].

For TGAGCT, the binding signal in test [8] is 1.05 fold enrichment (6-mer frequency, TF over GST control); in test [6], 1.05 fold enrichment (6-mer frequency, TF over GST control).

Consider AAATCG, for which the binding signal in test [1] is 1.09 fold enrichment (6-mer frequency, TF over GST control); in test [4], 1.08 fold enrichment (6-mer frequency, TF over GST control); in test [5], 1.03 fold enrichment (6-mer frequency, TF over GST control); in test [6] it was 1.05 fold enrichment (6-mer frequency, TF over GST control).

With TGGATT, the binding signal in test [1] is 1.05 fold enrichment (6-mer frequency, TF over GST control); in test [2], 1.03 fold enrichment (6-mer frequency, TF over GST control); in test [4], 1.04 fold enrichment (6-mer frequency, TF over GST control); in test [6], 1.02 fold enrichment (6-mer frequency, TF over GST control).

On to AACGTT, for which the binding signal is 1.11 fold enrichment (6-mer frequency, TF over GST control) in test [1]; 1.17 fold enrichment (6-mer frequency, TF over GST control) in test [2]; 1.12 fold enrichment (6-mer frequency, TF over GST control) in test [3]; 1.1 fold enrichment (6-mer frequency, TF over GST control) in test [4]; 1.16 fold enrichment (6-mer frequency, TF over GST control) in test [7]; 1.11 fold enrichment (6-mer frequency, TF over GST control) in test [5]. Besides, the binding signal in test [6] is 1.19 fold enrichment (6-mer frequency, TF over GST control).

With CACGCG, the binding signal was 1.22 fold enrichment (6-mer frequency, TF over GST control) in test [1]; 1.13 fold enrichment (6-mer frequency, TF over GST control) in test [2]; 1.23 fold enrichment (6-mer frequency, TF over GST control) in test [3]; 1.13 fold enrichment (6-mer frequency, TF over GST control) in test [4]; 1.17 fold enrichment (6-mer frequency, TF over GST control) in test [7]; 1.09 fold enrichment (6-mer frequency, TF over GST control) in test [5]. In addition, the binding signal in test [6] is 1.18 fold enrichment (6-mer frequency, TF over GST control).

The values are drawn from PMC7862700, “An all-to-all approach to the identification of sequence-specific readers for epigenetic DNA modifications on cytosine”.
